Structures are written as SMILES. The source made the active and inactive calls. The calls were made as follows: active = hit-call score of the fitted dose curve at least 0.9, where 1 is the maximum; inactive = score below 0.9.

Test [1] in a line: ATG_GLI_CIS: Attagene CIS-FACTORIAL HepG2 Assay for human Zinc Finger Protein GLI1 (AID 2282945). Conditions: HepG2, Attagene cis-factorial reporter mRNA, GLI element; actives raise or lower the signal. The gist of the method: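 Bidirectional curve fits relative to DMSO, using reporter mRNA levels from RT-PCR plus capillary electrophoresis. Cells were HepG2 transiently carrying cis-regulated reporter constructs, harvested 24 h after dosing.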

Test [2] concerns the target Bile acid receptor (Homo sapiens) (UniProt Q96RI1). Description: ATG_IR1_CIS: Attagene CIS-FACTORIAL HepG2 Assay for human Nuclear Receptor Subfamily 1 Group H Member 4 (NR1H4), IR1 submotif (AID 2282946). To be noted: IR1 reporter transcription, actives raise or lower the signal. The procedure, abridged:
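HepG2 cells transiently transfected with multiplexed cis-element reporter units read endogenous transcription factor activity. After 24 h compound exposure, reporter mRNA was quantified by RT-PCR, fluorescent labelling, HpaI digestion and capillary electrophoresis; bidirectional fitting versus DMSO baseline.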

The nature of test [3]: ATG_ISRE_CIS: Attagene CIS-FACTORIAL HepG2 Assay for human Interferon Regulatory Factor 1 (IRF1) binding to an Interferon-Stimulated Response Element (ISRE) (AID 2282948). Conditions: HepG2 ISRE cis-reporter (Attagene), mRNA transcription readout; actives raise or lower the signal. The gist of the method:
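Signal reflects induction or loss of ISRE-linked reporter mRNA in transiently transfected HepG2 cells after a 24 h treatment, detected by fluorescent RT-PCR fragments on capillary electrophoresis and normalised to DMSO.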

Test [4] is described as follows: ATG_M_32_CIS: Attagene CIS-FACTORIAL HepG2 Assay for M32 Transcription Factor (Internal Marker) (AID 2282949).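 Also: background control marker of the multiplexed CIS panel rather than a real target.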 Conditions: HepG2 Attagene cis-factorial M32 reporter, mRNA; actives raise or lower the signal. The procedure, abridged: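 HepG2 human liver cells transiently transfected with cis-promoter-driven multiple reporter transcription units, dosed 24 h. Reporter mRNA quantified by RT-PCR, FAM-labelled primer extension, HpaI digest and capillary electrophoresis; bidirectional fit versus DMSO baseline.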

Test [5] can be described thus: ATG_M_06_CIS: Attagene CIS-FACTORIAL HepG2 Assay for M06 Transcription Factor (Internal Marker) (AID 2282950). Conditions: HepG2 Attagene CIS-FACTORIAL M06 internal marker reporter; actives raise or lower the signal. The gist of the method:
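Read-out is fluorescence of labelled reporter cDNA fragments resolved by capillary electrophoresis after RT-PCR. Cells: HepG2 carrying transfected cis-promoter reporter units, treated 24 h. Gain or loss of signal fitted relative to DMSO.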

Test [6] has as its target Hypoxia-inducible factor 1-alpha (Homo sapiens) (UniProt Q16665). Briefly: ATG_HIF1a_CIS: Attagene CIS-FACTORIAL HepG2 Assay for human Hypoxia Inducible Factor 1 (HIF1A) (AID 2282951). Conditions: HepG2 Attagene cis-factorial HIF1a reporter transcription; actives raise or lower the signal. The procedure, abridged: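 Dosed 24 h, transfected HepG2 cells yielded total RNA whose reporter transcripts were RT-PCR-amplified and sized by capillary electrophoresis using fluorescent labelling; DMSO defined baseline, with gain and loss of signal both fitted.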

The target in test [7] is Hepatocyte nuclear factor 6 (Homo sapiens) (UniProt Q9UBC0). Briefly: ATG_HNF6_CIS: Attagene CIS-FACTORIAL HepG2 Assay for human Hepatocyte Nuclear Factor 6 (HNF6) (AID 2282952). Conditions: HepG2 Attagene cis-factorial HNF6 reporter transcription; actives raise or lower the signal. The procedure, abridged:
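Twenty-four-hour chemical treatment of reporter-transfected HepG2 cells precedes RNA isolation, DNase-treated reverse transcription and PCR of reporter sequences. Labelled fragments are sized by capillary electrophoresis and fitted bidirectionally versus DMSO.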

Test [8] concerns the target Heat shock factor protein 1 (Homo sapiens) (UniProt Q00613). Description: ATG_HSE_CIS: Attagene CIS-FACTORIAL HepG2 Assay for human Heat Shock Transcription Factor 1 (HSE) (AID 2282953). Conditions: HepG2 HSE cis-reporter, Attagene RNA transcription; actives raise or lower the signal. The procedure, abridged: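 HepG2, transient MRTU transfection, cis-promoter reporters (endogenous TF activity). 24 h compound. RNA → oligo(dT) RT → PCR → 6-FAM primer extension → HpaI cut → CE. Bidirectional fit vs DMSO.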

Test [9] in a line: ATG_MRE_CIS: Attagene CIS-FACTORIAL HepG2 Assay for human Metal Responsive Element (MRE) (AID 2282954). To be noted: HepG2 MRE cis-reporter transcription, Attagene multiplex; actives raise or lower the signal. The gist of the method:
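Endogenous MRE-dependent transcription read as reporter mRNA in transiently transfected human HepG2 cells at 24 h. RNA reverse-transcribed, PCR-amplified, labelled and resolved by capillary electrophoresis; gain or loss relative to DMSO.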

Test [10] is described as follows: ATG_GRE_CIS: Attagene CIS-FACTORIAL HepG2 Assay for human Glucocorticoid Response Elements (GRE) (AID 2282947). To be noted: HepG2 GRE cis-reporter, Attagene multiplex mRNA; actives raise or lower the signal. The gist of the method: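 Reporter transcripts read by RT-PCR with capillary electrophoresis fluorescence after a 24 h chemical exposure of HepG2 cells transiently transfected with multiple cis-element reporter units. Gain or loss fitted against DMSO.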

Hepatocyte nuclear factor 6 (Homo sapiens), sequence (Q9UBC0 whole entry, looked up, the tested form may be a part): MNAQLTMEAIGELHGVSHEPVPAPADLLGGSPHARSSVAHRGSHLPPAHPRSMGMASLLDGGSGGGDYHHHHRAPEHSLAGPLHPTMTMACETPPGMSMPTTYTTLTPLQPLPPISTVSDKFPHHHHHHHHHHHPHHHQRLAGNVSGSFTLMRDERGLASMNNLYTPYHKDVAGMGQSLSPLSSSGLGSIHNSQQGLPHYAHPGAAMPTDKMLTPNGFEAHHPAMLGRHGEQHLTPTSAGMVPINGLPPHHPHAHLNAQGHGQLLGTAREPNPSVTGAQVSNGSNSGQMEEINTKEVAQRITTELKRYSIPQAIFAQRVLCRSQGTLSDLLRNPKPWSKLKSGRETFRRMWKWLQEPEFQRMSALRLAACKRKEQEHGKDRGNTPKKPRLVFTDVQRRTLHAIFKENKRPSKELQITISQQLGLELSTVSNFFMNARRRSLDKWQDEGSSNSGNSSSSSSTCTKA
Hypoxia-inducible factor 1-alpha (Homo sapiens), sequence (Q16665 whole entry, looked up): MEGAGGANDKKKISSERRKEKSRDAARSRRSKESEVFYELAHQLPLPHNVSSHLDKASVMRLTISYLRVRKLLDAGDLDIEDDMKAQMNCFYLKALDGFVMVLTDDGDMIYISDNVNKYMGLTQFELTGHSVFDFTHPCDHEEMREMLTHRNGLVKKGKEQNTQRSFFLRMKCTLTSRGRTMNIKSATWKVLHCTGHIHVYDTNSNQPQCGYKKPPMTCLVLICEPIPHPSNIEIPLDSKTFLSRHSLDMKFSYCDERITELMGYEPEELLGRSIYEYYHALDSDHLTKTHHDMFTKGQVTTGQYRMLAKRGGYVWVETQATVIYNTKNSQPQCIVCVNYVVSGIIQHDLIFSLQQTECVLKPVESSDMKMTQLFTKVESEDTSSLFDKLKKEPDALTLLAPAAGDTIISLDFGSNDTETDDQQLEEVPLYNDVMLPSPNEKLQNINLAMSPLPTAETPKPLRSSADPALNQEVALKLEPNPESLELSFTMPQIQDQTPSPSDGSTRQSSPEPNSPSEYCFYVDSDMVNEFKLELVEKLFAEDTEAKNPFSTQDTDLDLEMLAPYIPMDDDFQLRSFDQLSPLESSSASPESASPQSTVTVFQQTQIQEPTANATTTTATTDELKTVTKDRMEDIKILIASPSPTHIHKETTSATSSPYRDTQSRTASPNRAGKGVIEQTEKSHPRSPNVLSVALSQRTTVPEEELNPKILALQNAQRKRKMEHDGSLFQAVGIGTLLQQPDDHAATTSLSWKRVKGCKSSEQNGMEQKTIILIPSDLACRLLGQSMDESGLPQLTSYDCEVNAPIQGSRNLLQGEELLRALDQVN
Heat shock factor protein 1 (Homo sapiens), sequence (Q00613 whole entry, looked up): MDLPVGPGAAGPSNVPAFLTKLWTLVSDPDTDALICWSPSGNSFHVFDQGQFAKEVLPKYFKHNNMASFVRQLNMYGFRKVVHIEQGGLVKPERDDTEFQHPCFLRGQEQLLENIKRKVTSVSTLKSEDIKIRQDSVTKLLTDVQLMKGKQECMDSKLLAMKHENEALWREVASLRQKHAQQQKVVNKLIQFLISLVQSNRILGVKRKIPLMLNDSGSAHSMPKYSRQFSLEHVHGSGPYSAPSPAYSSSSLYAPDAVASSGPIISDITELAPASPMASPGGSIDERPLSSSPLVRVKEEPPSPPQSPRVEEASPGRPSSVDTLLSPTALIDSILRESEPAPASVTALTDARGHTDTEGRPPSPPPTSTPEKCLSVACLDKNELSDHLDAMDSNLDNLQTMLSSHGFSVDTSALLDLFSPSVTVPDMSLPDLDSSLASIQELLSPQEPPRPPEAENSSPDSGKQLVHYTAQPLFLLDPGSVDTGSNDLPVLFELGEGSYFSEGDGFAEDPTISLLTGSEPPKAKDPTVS
Bile acid receptor (Homo sapiens), sequence (Q96RI1 whole entry, looked up): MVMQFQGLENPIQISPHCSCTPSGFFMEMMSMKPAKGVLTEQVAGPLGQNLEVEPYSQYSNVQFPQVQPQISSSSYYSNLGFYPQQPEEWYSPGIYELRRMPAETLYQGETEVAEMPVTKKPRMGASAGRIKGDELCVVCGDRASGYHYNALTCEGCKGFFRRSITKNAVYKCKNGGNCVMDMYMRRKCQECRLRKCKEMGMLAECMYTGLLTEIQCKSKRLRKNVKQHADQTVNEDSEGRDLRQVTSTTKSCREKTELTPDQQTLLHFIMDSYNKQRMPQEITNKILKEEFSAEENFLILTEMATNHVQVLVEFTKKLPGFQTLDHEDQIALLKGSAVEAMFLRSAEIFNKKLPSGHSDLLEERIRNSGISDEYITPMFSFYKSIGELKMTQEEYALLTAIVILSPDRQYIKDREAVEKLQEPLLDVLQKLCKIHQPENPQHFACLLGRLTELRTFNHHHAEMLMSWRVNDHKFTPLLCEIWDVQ

Turning to `CC(=O)C1=C(C)[C@@H]2C[C@@]3(C1)[C@H](C)CC[C@H]3C2(C)C`, the AC50 in [1] is 166 µM (active); in test [3], 73.2 µM (active); in [4], 148 µM (active); in [5], 75.3 µM (active); in test [6] it was 131 µM (active); in test [7], 186 µM (active). For the same compound, the AC50 in [8] is 24.5 µM (active); in test [9] it was 146 µM (active). Also, the compound was classed as inactive in test [2].
As for `[Cu+]`, the compound was classed as inactive in [1], in [10], in test [3], in [4], in test [5] and in [6]. Further, the compound was classed as inactive in test [7] and in [8]. In test [9], the half-maximal activity concentration (AC50) is 1.09 µM (active).
As for `CC/C=C\CCOC(C)OCC` (stereo unspecified), the compound was called inactive in test [1], in test [10], in [3], in [4], in test [5] and in test [6]. Besides, the call in [7], in [8] and in test [9] was inactive.
`CCCCCCCCCCCCCCCCCC(=O)OCCCCCCCCCCCCCC(C)C`: the compound was called inactive in test [1], in test [10], in test [3], in test [4], in [5] and in [6]. The result in [7], in [8] and in [9] was inactive.
`CCCCCCCCCCOC(=O)c1ccccc1C(=O)OCCCCCCCC`: the result in test [1], in test [10], in test [3], in test [4], in test [5] and in test [6] was inactive. The outcome in test [7], in test [8] and in [9] was inactive.
Turning to `CC(C)(C)c1ccc(S)cc1`, the outcome in test [1], in [10], in test [3], in test [4], in test [5] and in [6] was inactive. Also, the compound was called inactive in test [7], in test [8] and in test [9].
Turning to `O=C(OCc1ccccc1)c1ccccc1O`, the compound was called inactive in test [1], in [10], in [3], in test [4], in [5] and in [6]. Also, the compound was classed as inactive in test [7], in test [8] and in [9].
Turning to `CC1(C)[C@H](C=C(Cl)Cl)[C@H]1C(=O)OCc1cccc(Oc2ccccc2)c1`, the result in test [1], in [10], in [3], in [4], in [5] and in test [6] was inactive. The call in [7], in test [8] and in [9] was inactive.
Take `CCCCCCC(C)O` (stereo unspecified): the call in test [1], in [10], in test [3], in test [4], in test [5] and in test [6] was inactive. The call in test [7], in test [8] and in test [9] was inactive.
For the compound `CC(C)(O)C(=O)c1ccc(OCCO)cc1`, the outcome in test [1], in [10], in [3], in test [4], in [5] and in [6] was inactive. In addition, the outcome in test [7], in test [8] and in [9] was inactive.
Turning to `CC(C)COC(=O)c1ccccc1O`, the call in test [1], in [10], in test [3], in [4], in [5] and in test [6] was inactive. Further, the call in [7], in test [8] and in test [9] was inactive.
Regarding `Cc1ccncc1`, the compound was called inactive in test [1], in [10], in [3], in test [4], in [5] and in test [6]. The outcome in test [7], in test [8] and in test [9] was inactive.
With `O=C(C=Cc1ccccc1)OCCCc1ccccc1`, the compound was called inactive in [1], in [10], in test [3], in test [4], in test [5] and in test [6]. The result in test [7], in test [8] and in test [9] was inactive.
As for `CC(=O)c1ccc(C)cc1`, the call in test [1], in test [10], in test [3], in [4], in [5] and in [6] was inactive. For the same compound, the outcome in [7], in test [8] and in test [9] was inactive.
`CCCCCCCCCCCCN1CCOCC1`: the result in test [1], in test [10], in test [3], in test [4], in test [5] and in [6] was inactive. Further, the call in [7], in [8] and in [9] was inactive.
Regarding `CCCCN(CCO)CCO`, the result in [1], in test [10], in test [3], in test [4], in [5] and in [6] was inactive. Further, the call in test [7], in [8] and in test [9] was inactive.
Consider `c1coc(CNc2ncnc3nc[nH]c23)c1`, for which the call in [1], in [10], in test [3], in [4], in [5] and in test [6] was inactive. For the same compound, the result in test [7], in test [8] and in [9] was inactive.
On to `c1ccc2scnc2c1`, for which the result in test [1], in [10], in test [3], in test [4], in test [5] and in test [6] was inactive. Also, the compound was classed as inactive in test [7], in test [8] and in test [9].
With `Cc1ccc(C(C)(C)O)cc1`, the outcome in test [1], in [10], in [3], in [4], in test [5] and in test [6] was inactive. The compound was classed as inactive in test [7], in test [8] and in [9].

Values taken from PubChem BioAssay (EPA / NIEHS).
